# Experimental data from PubChem BioAssay AID1159580 (chemical genetic matrix, 2015).
# “And” between values parts separate entries of the source, which are not always exact repeats. Identical values can stand only once. Hit rate of the full screen: of about 5,500 compounds, about 2,000 (36%) were called active. Not shown: some 18% with an inconclusive outcome. This is one part of the list. Values without a mark were called inactive. Cut-off read from the data, not from the text of the source: active = normalized growth mostly below about 0.91 (no sharp cut-off); inconclusive = no clear call, values can overlap the other calls; inactive = mostly above about 0.92.
# Assay: chemical genetic growth profiling, strain panel (AID 1159580);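 note: tested at 20 µM; growth read once vehicle control cultures reached saturation at 30 °C; 1 = growth at the plate median or of vehicle wells; lower values mean less growth of the strain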
# Conditions: S. cerevisiae deletion strains, growth OD
smiles,measurement,setting,value
C/C=C/CC(C)C(O)C1C(=O)NC(CC)C(=O)N(C)CC(=O)N(C)C(CC(C)C)C(=O)NC(C(C)C)C(=O)N(C)C(CC(C)C)C(=O)NC(C)C(=O)NC(C)C(=O)N(C)C(CC(C)C)C(=O)N(C)C(CC(C)C)C(=O)N(C)C(C(C)C)C(=O)N1C (stereo not given),normalized growth,"locus YAL013W, strain DEP1, hits give low values",0.998
same,normalized growth,"locus YAL021C, strain ccr4, hits give low values",1.02
same,normalized growth,"locus YAL026C, strain drs2, hits give low values",1
same,normalized growth,"locus YAL030W, strain snc1, hits give low values",1.02
same,normalized growth,"locus YAL040C, strain CLN3, hits give low values",1.04
same,normalized growth,"locus YBL061C, strain skt5, hits give low values",1.01
same,normalized growth,"locus YBR009C, strain hhf1, hits give low values",1.01
same,normalized growth,"locus YBR021W, strain FUR4, hits give low values",1.02
same,normalized growth,"locus YBR023C, strain chs3, hits give low values",1.01
same,normalized growth,"locus YBR171W, strain sec66, hits give low values",1.01
same,normalized growth,"locus YBR229C, strain ROT2, hits give low values",0.972
same,normalized growth,"locus YBR231C, strain swc5, hits give low values",1.02
same,normalized growth,"locus YBR279W, strain paf1, hits give low values",1.02
same,normalized growth,"locus YCL011C, strain gbp2, hits give low values",1.01
same,normalized growth,"locus YCL016C, strain dcc1, hits give low values",0.996
same,normalized growth,"locus YCL029C, strain bik1, hits give low values",1.01
same,normalized growth,"locus YCL061C, strain MRC1 (second series), hits give low values",0.983
same,normalized growth,"locus YCL061C, strain MRC1, hits give low values",1.02
same,normalized growth,"locus YCL069W, strain vba3, hits give low values",1.02
same,normalized growth,"locus YCR088W, strain abp1, hits give low values",1.02
same,normalized growth,"locus YDL005C, strain med2, hits give low values",1.01
same,normalized growth,"locus YDL035C, strain GPR1, hits give low values",0.979
same,normalized growth,"locus YDL040C, strain nat1, hits give low values",1.01
same,normalized growth,"locus YDL074C, strain BRE1, hits give low values",0.937
same,normalized growth,"locus YDL101C, strain DUN1, hits give low values",0.988
same,normalized growth,"locus YDL134C, strain PPH21, hits give low values",0.983
same,normalized growth,"locus YDL185W, strain tfp1, hits give low values",0.358 (active)
same,normalized growth,"locus YDL192W, strain arf1, hits give low values",1
same,normalized growth,"locus YDR001C, strain nth1, hits give low values",1.01
same,normalized growth,"locus YDR069C, strain doa4, hits give low values",1.03
same,normalized growth,"locus YDR101C, strain arx1, hits give low values",1.02
same,normalized growth,"locus YDR137W, strain rgp1, hits give low values",0.637 (active)
same,normalized growth,"locus YDR150W, strain NUM1, hits give low values",0.996
same,normalized growth,"locus YDR159W, strain sac3, hits give low values",0.993
same,normalized growth,"locus YDR162C, strain NBP2, hits give low values",0.952
same,normalized growth,"locus YDR195W, strain ref2",1.01
same,normalized growth,"locus YDR297W, strain sur2, hits give low values",1.02
same,normalized growth,"locus YDR318W, strain mcm21, hits give low values",1.03
same,normalized growth,"locus YDR334W, strain swr1, hits give low values",1.02
same,normalized growth,"locus YDR335W, strain msn5, hits give low values",1.02
same,normalized growth,"locus YDR388W, hits give low values",1.03
same,normalized growth,"locus YDR392W, strain spt3, hits give low values",0.873
same,normalized growth,"locus YDR502C, strain sam2, hits give low values",1.01
same,normalized growth,"locus YEL003W, strain gim4, hits give low values",1.02
same,normalized growth,"locus YEL037C, strain rad23, hits give low values",1.06
same,normalized growth,"locus YEL061C, strain CIN8 (second series), hits give low values",1
same,normalized growth,"locus YEL061C, strain CIN8, hits give low values",0.996
same,normalized growth,"locus YER002W, strain NOP16, hits give low values",0.966
same,normalized growth,"locus YER015W, strain faa2, hits give low values",1.02
same,normalized growth,"locus YER016W, strain bim1, hits give low values",1.02
same,normalized growth,"locus YER110C, hits give low values",1.02
same,normalized growth,"locus YER111C, strain swi4, hits give low values",0.99
same,normalized growth,"locus YER155C, strain BEM2 (second series), hits give low values",0.952
same,normalized growth,"locus YER155C, strain BEM2, hits give low values",1.03
same,normalized growth,"locus YER167W, strain BCK2, hits give low values",1.03
same,normalized growth,"locus YFR010W, strain ubp6, hits give low values",1
same,normalized growth,"locus YGL078C, strain dbp3, hits give low values",1.02
same,normalized growth,"locus YGL086W, strain mad1, hits give low values",1.02
same,normalized growth,"locus YGL167C, strain pmr1, hits give low values",1.03
same,normalized growth,"locus YGL173C, strain kem1, hits give low values",1.02
same,normalized growth,"locus YGL227W, strain vid30, hits give low values",1.02
same,normalized growth,"locus YGL240W, strain doc1, hits give low values",0.978
same,normalized growth,"locus YGL248W, strain PDE1, hits give low values",0.985
same,normalized growth,"locus YGL253W, strain hxk2, hits give low values",1.02
same,normalized growth,"locus YGR078C, strain PAC10, hits give low values",0.964 and 1.01
same,normalized growth,"locus YGR135W, strain pre9, hits give low values",0.991
same,normalized growth,"locus YGR229C, strain SMI1, hits give low values",0.937 and 1.01
same,normalized growth,"locus YGR252W, strain gcn5, hits give low values",0.913
same,normalized growth,"locus YHR013C, strain ard1, hits give low values",1.03
same,normalized growth,"locus YHR027C, strain rpn1, hits give low values",1.03
same,normalized growth,"locus YHR030C, strain SLT2, hits give low values",1.02 and 0.977
same,normalized growth,"locus YHR079C, strain IRE1 (second series), hits give low values",1.03
same,normalized growth,"locus YHR079C, strain IRE1, hits give low values",0.991
same,normalized growth,"locus YHR094C, strain hxt1, hits give low values",1.02
same,normalized growth,"locus YHR129C, strain ARP1, hits give low values",1.01
same,normalized growth,"locus YHR142W, strain chs7, hits give low values",1.02
same,normalized growth,"locus YHR200W, strain rpn10, hits give low values",1.02
same,normalized growth,"locus YIL066C, strain RNR3, hits give low values",0.986
same,normalized growth,"locus YIL073C, strain SPO22, hits give low values",1.02
same,normalized growth,"locus YIL125W, strain kgd1, hits give low values",1
same,normalized growth,"locus YIR030C, strain dcg1, hits give low values",1.02
same,normalized growth,"locus YJL092W, strain hpr5, hits give low values",1.02
same,normalized growth,"locus YJL095W, strain BCK1 (second series), hits give low values",1.03
same,normalized growth,"locus YJL095W, strain BCK1, hits give low values",0.908 and 0.989
same,normalized growth,"locus YJL115W, strain asf1, hits give low values",1.02
same,normalized growth,"locus YJL129C, strain trk1, hits give low values",1.08
same,normalized growth,"locus YJL134W, strain LCB3, hits give low values",1
same,normalized growth,"locus YJL154C, strain vps35, hits give low values",1.01
same,normalized growth,"locus YJL164C, strain tpk1, hits give low values",1.04
same,normalized growth,"locus YJL166W, strain qcr8, hits give low values",1.02
same,normalized growth,"locus YJL168C, strain set2, hits give low values",1.03
same,normalized growth,"locus YJL187C, strain SWE1 (second series), hits give low values",0.968
same,normalized growth,"locus YJL187C, strain SWE1, hits give low values",1.02
same,normalized growth,"locus YJR043C, strain POL32, hits give low values",1
same,normalized growth,"locus YJR066W, strain TOR1, hits give low values",0.959
